# “And” between values parts separate entries of the source, which are not always exact repeats. Equal values may be shown once.
# Tested on: HL-1
# Experiment: protection of cardiomyocytes from stress damage, SAR follow-up, cell-based, panel, H9c2 and HL-1, ATP luminescence, set 2 (AID 651871);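 also: cells exposed to stressor for 2 h before ATP readout; reference of the scale not given here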
# Details: H9c2/HL-1 cardiomyocytes, H2O2 oxidative stress; with H2O2, run 1, at 79 µM (top of the series)
row,Compound,activity (protection/inhibition)
1,COc1ccc2nc(-c3cc(OC)c(OC)c(OC)c3)cc(C(=O)NCC(=O)Nc3ccc(C(C)=O)cc3)c2c1,41.2% and 24.9%
2,COc1cc(-c2cc(C(=O)Nc3cccc(C(=O)NCc4ccccc4)c3)c3ccccc3n2)cc(OC)c1OC,34.6%
3,CCOC(=O)c1cccc(NC(=O)CNC(=O)c2cc(-c3cc(OC)c(OC)c(OC)c3)nc3ccccc23)c1,56.7%
4,COc1ccc2c(c1OC)C(=O)N1c3ccccc3C(=O)N(Cc3cccc(Cl)c3Cl)C21 (centres undefined),-0.863% and -7.11% and 4.56%

# — PubChem BioAssay AID651871 (Sanford-Burnham Center for Chemical Genomics, 2012)
